Results: PubChem BioAssay (NCI)
About 83,000 compounds went through this panel and 20% of them were active in at least one assay; those are over-represented in the sample as a whole.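 Negative percent growth values reflect cell death: -40 means 40% of the cells present at the start died, and -100 means all died.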 Activity calls are given as the source filed them. The calls were made as follows: active = growth percent below 10; inactive = the rest.

Key:
Assay in all cases: NCI-60 one-dose screen, 48 h (100 = growth as untreated, 0 = no growth, -100 = all killed)
[1] = tested on: NCI-H226 lung; details: 10 µM
[2] = tested on: HOP-62 NSCLC; details: 10 µM unless noted
[3] = tested on: NCI-H460 lung; details: 10 µM unless noted
[4] = tested on: HOP-92 NSCLC; details: 10 µM unless noted
[5] = tested on: NCI-H522 lung; details: 10 µM
[6] = tested on: A549/ATCC NSCLC; details: 10 µM unless noted
[7] = tested on: 786-0 renal; details: 10 µM unless noted
[8] = tested on: COLO 205 colon; details: 10 µM unless noted
[9] = tested on: DU-145 prostate; details: 10 µM unless noted
[10] = tested on: K-562 leukemia; details: 10 µM unless noted
[11] = tested on: MALME-3M melanoma; details: 10 µM unless noted
[12] = tested on: MDA-MB-231 breast; details: 10 µM unless noted
[13] = tested on: RXF 393 renal; details: 10 µM unless noted
[14] = tested on: SF-268 CNS; details: 10 µM unless noted
[15] = tested on: SF-295 CNS; details: 10 µM unless noted
[16] = tested on: SF-539 CNS; details: 10 µM unless noted
[17] = tested on: UACC-257 melanoma; details: 10 µM unless noted
[18] = tested on: M14 melanoma; details: 10 µM unless noted
[19] = tested on: NCI-H322M lung; details: 10 µM unless noted

Measured: growth

O=[N+]([O-])c1cc2c(cc1Br)C1C(C3C2C(Cl)(Cl)C(Cl)=C(Cl)C3(Cl)Cl)C(Cl)(Cl)C(Cl)=C(Cl)C1(Cl)Cl (configuration not stated)
inactive: [1] 86.7% | [2] 92.2% | [3] 107% | [4] 100% | [5] 83.1% | [6] 95.7% | [7] 89.9% | [8] 110% | [9] 108% | [10] 105% | [11] 80.8% | [12] 108% | [13] 96.9% | [14] 102% | [15] 95.8% | [16] 94.9% | [17] 92.9% | [18] 90.6%

CCOC(=O)C(CC(c1ccccc1)N1CCCCC1)[N+](=O)[O-] (configuration not stated)
inactive: [19] 88.5% | [2] 86% | [3] 68% | [4] 78.4% | [5] 59.4% | [6] 76.4% | [7] 93.3% | [8] 108% | [9] 94.4% | [10] 69.5% | [11] 62% | [12] 86.6% | [13] 100% | [14] 93% | [17] 89% | [18] 82.5%

N#CCCN1CCN(CCC#N)C1=S
inactive: [1] 112% | [2] 108% | [3] 103% | [6] 97.4% | [7] 105% | [8] 105% | [9] 110% | [10] 109% | [12] 99.6% | [13] 124% | [14] 99.4% | [15] 93.3% | [16] 101% | [17] 99.8% | [18] 96.6%

FC(F)(F)c1cc(CNc2nc(Cl)ncc2Br)cc(C(F)(F)F)c1
inactive: [1] 93.9% | [2] 90.5% | [3] 95.6% | [4] 71% | [5] 62.3% | [6] 83% | [7] 84.6% | [8] 103% | [9] 98.9% | [10] 50.2% | [11] 91.1% | [12] 89% | [13] 92.6% | [14] 93.4% | [15] 88.4% | [16] 85% | [17] 80.8% | [18] 93.9%

CC(=O)Nc1ccc(S(=O)(=O)N/N=C\c2ccc(Cl)c(Cl)c2)cc1
inactive: [1] 100% | [2] 100% | [3] 101% | [4] 72.1% | [6] 93.8% | [7] 113% | [8] 109% | [9] 110% | [10] 116% | [12] 110% | [13] 123% | [14] 100% | [15] 108% | [16] 111% | [17] 103% | [18] 102%

CN1CCc2cccc3c2C1Cc1ccc(O)c(O)c1-3 (configuration not stated)
inactive: [19] 109% | [2] 87.8% | [3] 111% | [4] 106% | [5] 39.5% | [6] 95.6% | [7] 86.2% | [8] 90.5% | [9] 96.3% | [10] 64.3% | [11] 83.1% | [12] 65.7% | [13] 91.1% | [14] 87.6% | [15] 97.8% | [16] 84.2% | [17] 103% | [18] 76.1%

COc1ncc(F)c(OC)n1
inactive: [1] 101% | [2] 94.3% | [3] 108% | [4] 87% | [5] 97.5% | [6] 99.8% | [7] 102% | [8] 110% | [9] 110% | [10] 100% | [11] 103% | [12] 115% | [13] 105% | [14] 104% | [15] 97.7% | [16] 107% | [17] 101% | [18] 102%

O=C1C(Br)=C(c2ccccc2)C(=O)C(Br)=C1c1ccccc1
active: [5] -61%
inactive: [1] 95.1% | [2] 111% | [3] 99.5% | [4] 92.1% | [6] 87.6% | [7] 95.7% | [8] 90.9% | [9] 105% | [10] 76.2% | [11] 114% | [12] 94.6% | [13] 102% | [14] 102% | [15] 97.9% | [16] 98.6% | [17] 96.2% | [18] 104%

Cc1cc[n+](CCc2ccccc2)cc1
inactive: [1] 102% | [6] 89.4% | [13] 108%

C(=C\c1ccccc1)/CN1CCN(C(c2ccccc2)c2ccccc2)CC1
inactive: [1] 86.3% | [2] 99.6% | [3] 96.5% | [4] 62.5% | [5] 93.5% | [6] 88.7% | [7] 95.3% | [8] 101% | [9] 109% | [10] 79.2% | [11] 106% | [12] 91.5% | [13] 81% | [14] 98.5% | [16] 90.7% | [17] 92.1% | [18] 99.1%
